# Screening data deposited in PubChem by National Center for Advancing Translational Sciences (NCATS).
# Sfp inh – qHTS Assay for Inhibitors of Bacillus subtilis Sfp phosphopantetheinyl transferase (PPTase) | Potency, µM, for inactives: largest response in the series, negative = inhibition, actives largely listed as inhibitors | hit rate 3.5% among 310,000 | Biochemical Sfp PPTase activity, qHTS;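 also: the enzyme is Sfp with the accession as filed and its product quenches rhodamine fluorescence; 0% = enzyme reaction without inhibitor and -100% = no enzyme wells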
#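 Buffer: 50 mM Hepes-Na pH 7.6, 10 mM MgCl2, 0.01% Nonidet P-40, 0.01% BSA. Enzyme 15 nM, pre-exposed to compound 15 min; substrates then added and fluorescence change tracked over 30 min.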
# HP1b chromo inh – HTS for Inhibitors of HP1-beta Chromodomain Interactions with Methylated Histone Tails; Chromobox protein homolog 1 (Homo sapiens), P83916; AlphaScreen HP1-beta / biotin-H3K9me3 peptide binding; Potency, µM (series often up to 114 µM), for the others: top-dose activity change, negative = inhibition, most hits filed as inhibitors; hit rate 0.56% among 390,000; also: nearly all actives have a fitted effect of over 70% in size
# Target sequence (P83916 whole entry, looked up): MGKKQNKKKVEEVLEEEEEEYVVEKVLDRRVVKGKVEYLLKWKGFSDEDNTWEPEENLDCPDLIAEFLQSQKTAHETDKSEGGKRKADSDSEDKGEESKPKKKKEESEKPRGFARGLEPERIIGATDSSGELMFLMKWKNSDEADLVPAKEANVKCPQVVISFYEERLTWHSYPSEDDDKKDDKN
#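 HP1-beta protein (50 nM final) preincubated 30 min at room temperature with biotinylated H3(1-18)K9me3 peptide (50 nM) in PBS pH 7.4, 0.01% Tween-20, then compound added for 30 min. AlphaScreen streptavidin donor/nickel chelate acceptor beads (10 ug/mL final), 30 min dark, luminescence read.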
# JMJD2A Tudor – qHTS Assay for Inhibitors of JMJD2A-Tudor Domain. hit rate 4.4% among 390,000. AID 504339, 2011. Potency, µM (doses to about 114 µM), for inactives: at the highest dose activity change, negative = inhibition, actives largely listed as inhibitors. AlphaScreen JMJD2A-Tudor / H3K4me3 peptide binding. Lysine-specific demethylase 4A (Homo sapiens), O75164; also: % is scaled to controls: 0 for no effect and ±100 for the full control effect; nearly all actives have a fitted effect of over 50% in size
# G9a inh – qHTS Assay for Inhibitors of Histone Lysine Methyltransferase G9a | Histone-lysine N-methyltransferase EHMT2 (Homo sapiens), Q96KQ7 | G9a H3K9 monomethylation, AlphaScreen, 2 h | Potency, µM (doses to about 102 µM), for inactives: at the highest dose activity, negative = inhibition, actives largely listed as inhibitors | hit rate 8.8% among 350,000 | AID 504332, 2011; also: % is scaled to controls: 0 for no effect and ±100 for the full control effect; nearly all actives have a fitted effect of over 75% in size
# Target sequence (Q96KQ7 913-1193 limits assumed): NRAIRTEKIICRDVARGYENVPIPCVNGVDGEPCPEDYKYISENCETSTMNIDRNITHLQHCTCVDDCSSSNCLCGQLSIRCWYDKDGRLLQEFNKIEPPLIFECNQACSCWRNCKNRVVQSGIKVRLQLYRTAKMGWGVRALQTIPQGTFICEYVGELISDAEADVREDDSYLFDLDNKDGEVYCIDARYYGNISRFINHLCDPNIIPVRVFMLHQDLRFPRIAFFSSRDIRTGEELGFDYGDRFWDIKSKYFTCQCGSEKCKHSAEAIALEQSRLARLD
#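 Signal arises when biotinylated H3K9 peptide, once monomethylated, bridges streptavidin donor and antibody-captured acceptor beads. Enzyme at 20 nM was preincubated 15 min with test compounds; peptide 500 nM and SAM 20 uM then reacted for 2 h.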
# BAZ2B block – qHTS Assay for Inhibitors of BAZ2B; Bromodomain adjacent to zinc finger domain protein 2B (Homo sapiens), Q9UIF8; AlphaScreen BAZ2B-H3K14Ac peptide displacement; Potency, µM (titrated, usually from 114 µM), without a hit: at the top dose activity change, negative = inhibition, actives largely listed as inhibitors; hit rate 4.4% among 360,000; also: % is scaled to controls: 0 for no effect and ±100 for the full control effect; nearly all actives have a fitted effect of over 60% in size
#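 AlphaScreen displacement of biotin-H3(5-23)K14Ac peptide (50 nM final) from BAZ2B (50 nM final) in PBS pH 7.4, 0.01% Tween-20; complex preformed 30 min RT, then compounds (top 110 uM) 30 min RT, beads 20 min dark.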
# * marks the source's active call; other numbers are inactive results; ? = inconclusive; . = no result given; ! = a repeat was not active; [ ] = remark or other dose. Most compounds without a hit are left out; they make up all but 12% or so of the library. Calls follow the shape of the dose curve; as a rule, active = well fitted curve in the direction sought with a large enough effect; inconclusive = small, poorly fitted or top-dose-only effect, or another doubt; inactive = no such curve, though single readings can be large; an effect the other way counts as inactive or inconclusive. Potency is read from the fitted curve at half-maximal effect.
SMILES,Sfp inh,HP1b chromo inh,JMJD2A Tudor,G9a inh,BAZ2B block
O=C(NC(Cc1ccccc1)C(=O)O)/C(=C/c1ccc([N+](=O)[O-])cc1)NC(=O)c1ccc(Br)o1 (stereo not given),13%,36%,2%,-21%,-29%
O=C(NC1CCCCC1)N(CCN1CCCC1)Cc1cc2cc3c(cc2[nH]c1=O)OCCO3,-2%,17%,-29%,40µM*,8%
CN(C)c1ccc(S(=O)(=O)NCC(=O)N2CCN(S(=O)(=O)c3cccc(F)c3)CC2)cc1[N+](=O)[O-],.,10%,-34%,.,.
COc1ccc(CCNC(=O)c2ccc3c(c2)NC(=O)C(CSCc2cc(C)ccc2C)N3)cc1OC (stereo not given),45µM*,.,.,1.8µM*,-34%[57.1 µM]
COc1ccc(S(=O)(=O)NNC(=O)C23CC4CC(CC(C4)C2)C3)cc1,8%,21%,-6%,79µM*,-2%
COCCn1nnnc1C(c1cccs1)N1CCN(c2cc(C)ccc2C)CC1 (stereo not given),-15%,-16%,79µM*,-44%[12.7 µM],-37%
C=CCc1c(C)nc2c(C)cccc2c1SC(=N)N,56µM*,65%,18%,.,-2%
COc1cc(/C=C2/SC(=S)NC2=O)ccc1OS(=O)(=O)c1ccc(C)cc1,25µM*,?,56µM*,20µM*,50µM*
CCOC(=O)c1nc[nH]c1C,21%,27%,4%,?,2%
CC(C)NC(=O)COC(=O)c1cccc(NS(=O)(=O)/C=C/c2ccccc2)c1,12%,15%,7%,?,6%
CCOc1nc(OCC)c2[nH]c(C(=O)O)c(Br)c2n1,.,-7%,25µM*,.,.
COc1ccc(C(c2c(C)[nH]n(C(N)=S)c2=O)C(C#N)C#N)cc1 (stereo not given),?,24%,-7%,?,5%
Cc1c(C(=O)N2CCN(Cc3ccccc3)CC2)oc2c1C(=O)CC(C)(C)C2,-28%,18%,-17%,35µM*,79µM*
CC(C)(C)CC(=O)N1CCN(Cc2ccc3c(c2)OCO3)CC1,20%,39%,6%,13%,-6%
Cc1ccc(C(=O)N2CCN(C(=O)CN3CCCC3)C2)cc1,9%,21%,1%,0%,-3%
O=C(NCSc1ccnc(SCNC(=O)c2ccc(F)cc2)n1)c1ccc(F)cc1,8.9µM*,20%,-29%,2.8µM*,-30%
CCOC(=O)c1sc2nc(N3CCOCC3)c3c(c2c1N)CCC3,?,11%,9%,6%,7%
Cc1ccc(NS(=O)(=O)c2ccc3[nH]c4c(c3c2)CCCC4)c(C)c1,.,?,28µM*,16µM*,40µM*
CCc1ccc(N2C(=O)CC(NNc3nc4ccccc4s3)C2=O)cc1 (stereo not given),-12%,21%,-20%,14µM*,-11%
Cc1ccc(OCc2ccc(C(=O)NCC3CCCO3)cc2)cc1 (stereo not given),11%,71%,2%,-7%,-19%
CN(C)S(=O)(=O)c1cccc(NC(=O)c2ccc(N3CCCC3=O)cc2)c1,.,39%,-6%,.,.
Cc1ccccc1NC(=O)CSc1nc(N)c2c3c(sc2n1)CSC(C)(C)C3,-4%,79µM*,-25%,?,?
CC(CC(=O)Nc1cc(S(=O)(=O)N2CCOCC2)ccc1OCC(F)(F)F)c1ccccc1 (stereo not given),.,50%,-7%,8%[2.33 µM],14%
CC(C)Cn1c(-c2ccco2)nc2c(c(=O)c3ccccc3n2C)c1=O,-72%,.,.,?,-34%
CC(C(=O)Nc1ccccn1)(c1ccccc1)c1ccccc1,8%,51%,26%,.,1%
SMILES,Sfp inh,HP1b chromo inh,JMJD2A Tudor,G9a inh,BAZ2B block
COc1ccccc1N1CCN(C(=O)c2cccs2)CC1,5%,17%,0%,13%,-13%
CC1CCN(C(=O)c2ccc(S(=O)(=O)N3CCCC3)cc2)CC1,.,60%,-12%,2%[59 µM],-2%
NNc1nc2sc3c(c2c(=O)n1Cc1ccccc1)CCC3,32µM*,-18%,-32%,?,-23%
Cc1cc(NC(=O)CSc2nnc3c(C)cc4cc5c(cc4n23)OCO5)no1,13%,.,.,35µM*,-3%
O=C(CSc1oc(-c2ccco2)nc1S(=O)(=O)c1ccc(Br)cc1)c1ccc(Cl)cc1,.,12%,-30%,?,-24%
O=C(NC(=S)Nc1ccccc1N1CCOCC1)c1ccc(-c2cc(Cl)ccc2Cl)o1,11%,-2%,-24%,11%[59 µM],-26%
O=C(CN1CCN(c2ccccc2F)CC1)N1CCc2ccccc21,9%,0%,-9%,10%,-14%
COc1ccc(NC(=O)CCl)cn1,?,.,.,28µM*,79µM*
CCc1cccc(C)c1NC(=O)Cn1cnc2c1c(=O)n(C)c(=O)n2C,.,10%,-18%,8%[59 µM],3%
CN(C(=O)c1ccc(C#N)cc1)c1nnc(-c2ccccn2)s1,1%,102%,0%,-15%[59 µM],8%
CC(C)NCCOCCOc1ccccc1F,-24%,?,1.8µM*,4.5µM*,50µM*
COc1cccc(CNC(=O)c2ccc(NC(=O)C3CCCO3)cc2)c1 (stereo not given),-2%,33%,-4%,7%[59 µM],-4%
COc1ccc(-n2nc3c(c2NC(=O)C24CC5CC(CC(C5)C2)C4)CS(=O)C3)cc1 (stereo not given),-13%,36%,-12%,79µM*,-5%
COc1ccc2c3c(cccc13)C(=O)N(O)C2=O,-6%,20%,-13%,-49%[59 µM],-30%
CN1CCC(OC(=O)COc2ccc(Br)cc2)CC1,0%,21%,-4%,45µM*,-10%
Cc1ccc(C)c(C(=O)c2c(C)nc3sccn23)c1,0%,24%,-5%,8%[59 µM],22%
COCCCNC(=O)/C(=C\c1cccn1C)NC(=O)c1cccs1,14%,12%,-11%,-9%[59 µM],1%
Cc1ccc(O)c(CNn2cnnc2)c1,-2%,27%,-7%,26%[59 µM],-4%
CCOC(=O)c1ccc(-n2c(-c3ccco3)nc3ccccc3c2=O)cc1,4%,25%,-23%,-5%,-28%
CN1CC[n+]2cnc3ccccc3c21,?,16%,-5%,2.5µM*,-14%
